Compound activity (PubChem BioAssay)
Shown is part of a subset that was picked to be rich in hits.
CBX7 AlphaScr = inhibitors of human CBX7 binding to H3K27me3 peptide; actives 1.1% (n = 66,000); normalised signal (fraction of DMSO) (concentration not given with the values); AlphaScreen His6-CBX7 / biotin-H3K27me3 peptide binding; active compounds read low; in the data active = normalised signal below about 0.5
Target sequence (O95931 whole entry, looked up): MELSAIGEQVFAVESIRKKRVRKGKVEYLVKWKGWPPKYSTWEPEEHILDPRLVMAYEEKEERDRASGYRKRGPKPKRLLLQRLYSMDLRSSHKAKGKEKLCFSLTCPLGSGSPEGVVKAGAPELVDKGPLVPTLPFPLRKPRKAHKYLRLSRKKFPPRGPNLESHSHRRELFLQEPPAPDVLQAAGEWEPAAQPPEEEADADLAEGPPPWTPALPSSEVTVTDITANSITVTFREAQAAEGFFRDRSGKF
Starred values were filed as active, the others as inactive; ! = not confirmed by another sample.

Results for Cc1nc2cc(-c3ccc(Cl)cc3)nn2c(C)c1CCC(=O)NCCCN1CCCC1=O ?
CBX7 AlphaScr: 0.97

Results for Cc1ccc(C(=O)c2oc3ccccc3c2NC(=O)CN2CCN(C)CC2)cc1 ?
CBX7 AlphaScr: 1.1

How did COCCNC(=O)c1cc(-c2ccc(Br)cc2)on1 do in these assays?
CBX7 AlphaScr: 1.1

What do the screens show for `O=C(Nc1nc(SCc2ccccc2Cl)ns1)c1ncn[nH]1`?
CBX7 AlphaScr: 0.053*

What do the screens show for `Fc1ccc(C(c2ccccc2)N2CCN(CCCc3c[nH]c4ccccc34)CC2)cc1` (stereo not given)?
CBX7 AlphaScr: 0.51

Results for CCCC(=O)NC(c1cccs1)c1cc(Cl)c2cccnc2c1O (stereo not given) ?
CBX7 AlphaScr: 0.27*

Results for O=C(CCN1C(=O)COc2ccccc21)NCc1ccccc1Cl ?
CBX7 AlphaScr: 1.1

How did CCCC(=O)NC(c1ccc(C)cc1)c1cc(Cl)c2cccnc2c1O (stereo not given) do in these assays?
CBX7 AlphaScr: 0.72

What do the screens show for `Cc1ccc2c(c1)N(C(C)C(=O)NCc1ccccn1)C(=O)CO2` (stereo not given)?
CBX7 AlphaScr: 0.25*

How did CCc1ccc(NC2c3ccccc3C(=O)N2c2ccc(Cl)cc2)cc1 (stereo not given) do in these assays?
CBX7 AlphaScr: 0.68

How did Cc1ccc(OCCN2CCN(c3ccc(C)c(C)c3)CC2)cc1 do in these assays?
CBX7 AlphaScr: 0.4*

How did COc1ccc(Nc2nnc(-c3ccc(C)c(S(=O)(=O)NC(C)(C)CO)c3)c3ccccc23)cc1 do in these assays?
CBX7 AlphaScr: 0.74

Results for COc1ccc(-c2cn(-c3ccc(F)cc3)c(SCC(=O)Nc3cccc(F)c3)n2)cc1OC ?
CBX7 AlphaScr: 0.39*

What do the screens show for `O=C(Nc1ccc(Cl)cc1)N(CCCN1CCOCC1)Cc1cccnc1`?
CBX7 AlphaScr: 1.1

What do the screens show for `Cc1ccccc1CN1C(=O)c2ccccc2S(=O)c2ccc(C(=O)NCc3cccnc3)cc21` (stereo not given)?
CBX7 AlphaScr: 1

What do the screens show for `O=C(CSc1ncn[nH]1)Nc1nc2ccccc2s1`?
CBX7 AlphaScr: 1.2

How did Cc1ccccc1NC(=O)Cn1cc(S(=O)(=O)c2ccc(F)cc2)c(=O)c2cc(Cl)ccc21 do in these assays?
CBX7 AlphaScr: 0.87

Results for Cn1cnc2cc(NCc3ccccc3Cl)ccc21 ?
CBX7 AlphaScr: 0.92

Results for CCOc1ccc(-n2ccnc2SCC(=O)Nc2cccc(F)c2)cc1 ?
CBX7 AlphaScr: 0.56

What do the screens show for `CC(=O)Nc1nc(C)c(-c2csc(Nc3cccc(C)c3)n2)s1`?
CBX7 AlphaScr: 0.93

What do the screens show for `COc1ccc(CN2C(=O)c3cccnc3C2Nc2cc(Cl)c(OC)cc2OC)cc1` (stereo not given)?
CBX7 AlphaScr: 0.073*

Results for CC(=O)c1cccc(Nc2nc(-c3ccccn3)cs2)c1 ?
CBX7 AlphaScr: 0.38*

How did O=C(NCCCN1CCC(Cc2ccccc2)CC1)c1cnn(-c2ccccc2)c1-n1cccc1 do in these assays?
CBX7 AlphaScr: 0.98

Results for O=C(CS(=O)(=O)c1nc(-c2ccccc2)cn1-c1ccc(Cl)cc1)Nc1ccccc1F ?
CBX7 AlphaScr: 0.48*

How did COc1ccc(-c2cn(-c3ccc(F)cc3)c(SCC(=O)Nc3cccc(Cl)c3)n2)cc1OC do in these assays?
CBX7 AlphaScr: 0.6

What do the screens show for `CCc1nc2ccccc2c(NC(=O)CN2CCN(C)CC2)c1C`?
CBX7 AlphaScr: 0.053*

Results for O=C(O)CC(NCc1cccnc1)c1cccs1 (stereo not given) ?
CBX7 AlphaScr: 1

Results for O=C(CSc1oc(-c2cccs2)nc1S(=O)(=O)c1ccccc1)NCC1CCCO1 (stereo not given) ?
CBX7 AlphaScr: 0.91

Results for Cc1oc(-c2ccccc2F)nc1C(=O)NCc1ccc2c(c1)OCO2 ?
CBX7 AlphaScr: 1

What do the screens show for `CC12CC(c3ccccc3O1)C(c1nnc(-c3cccc(F)c3)o1)C(=O)N2` (stereo not given)?
CBX7 AlphaScr: 1.1

How did COc1cc(C(=O)NCc2nnc(SCC(=O)Nc3ccc(Cl)cc3)o2)cc(OC)c1OC do in these assays?
CBX7 AlphaScr: 0.95

What do the screens show for `COc1ccc(-n2cnc3cc(NCc4ccccc4OC)ccc32)cc1`?
CBX7 AlphaScr: 0.31*

How did COc1ccc(-n2cnc3cc(NC(=O)c4ccccc4)ccc32)cc1 do in these assays?
CBX7 AlphaScr: 1

Results for COCc1cc(CN2CCC(C)CC2)c(O)c2ncccc12 ?
CBX7 AlphaScr: 0.0039*

How did OCCN(CC#CCC(O)(c1ccccc1)C1CCCC1)Cc1ccccc1 (stereo not given) do in these assays?
CBX7 AlphaScr: 0.85

Results for COc1ccc(NC2c3ccccc3C(=O)N2c2ccc(Cl)cc2)cc1OC (stereo not given) ?
CBX7 AlphaScr: 0.54

Results for Cc1cccc(N2CCN(CCNC(=O)Nc3ccccc3C(F)(F)F)CC2)c1C ?
CBX7 AlphaScr: 1

How did Cc1ccc(OCCn2c(C3CC(=O)N(c4cc(C)ccc4C)C3)nc3ccccc32)cc1 (stereo not given) do in these assays?
CBX7 AlphaScr: 0.49*

How did O=C(Cc1ccc(NC2=NC3CS(=O)(=O)CC3S2)cc1)NC1CCCc2ccccc21 (stereo not given) do in these assays?
CBX7 AlphaScr: 1.1

Results for CCc1ccccc1NC(=O)C(=O)NCCc1c[nH]c2ccccc12 ?
CBX7 AlphaScr: 1.2

Results for CC(NC(=O)C1CCN(S(=O)(=O)c2cccc3cccnc23)CC1)c1ccccc1 (stereo not given) ?
CBX7 AlphaScr: 1

How did Cc1ccc2cc(CCNC(=O)CCc3ccccc3)c(=O)[nH]c2c1 do in these assays?
CBX7 AlphaScr: 1.1

Results for O=C(Cn1ncc2c1-c1ccccc1OC2)Nc1cc(F)ccc1F ?
CBX7 AlphaScr: 1

What do the screens show for `Cc1ccc2c(c1)NC(=O)C(CC(=O)NC(C)C13CC4CC(CC(C4)C1)C3)O2` (stereo not given)?
CBX7 AlphaScr: 1

How did Cc1cc(N2CCC(C(=O)N(C)Cc3ccccc3)CC2)n2nc(C)c(-c3ccc(Cl)cc3)c2n1 do in these assays?
CBX7 AlphaScr: 1.3

What do the screens show for `COc1ccc(-c2nc(Nc3ccc(Br)cc3C)c3ccccc3n2)cc1OC`?
CBX7 AlphaScr: 1

Results for Cc1cccn2c(Nc3ccccc3)c(-c3ccccn3)nc12 ?
CBX7 AlphaScr: 0.87

Results for COC(=O)c1c(NC(=O)c2cccc(Cl)c2)sc2c1CCC2 ?
CBX7 AlphaScr: 1.3

How did Cc1ccc(NS(=O)(=O)c2ccc3[nH]c(=O)c(=O)[nH]c3c2)c(Br)c1 do in these assays?
CBX7 AlphaScr: 0.89

What do the screens show for `Cc1ccc(CNC(=O)CCN2C(=O)COc3ccccc32)cc1`?
CBX7 AlphaScr: 1

Results for CCCn1cnc2cc(NCc3ccccn3)ccc21 ?
CBX7 AlphaScr: 0.35*

What do the screens show for `CCCOc1ccc(-c2nc(Oc3ccc(C(=O)OC)cc3)c3ccccc3n2)cc1`?
CBX7 AlphaScr: 1.1

What do the screens show for `COc1ccc(NC(=O)c2cc(-c3ccccc3OC)on2)c(OC)c1`?
CBX7 AlphaScr: 1.4

What do the screens show for `CCCCCn1c(=O)[nH]c2cc(C(=O)NCc3ccc(Cl)cc3)ccc2c1=O`?
CBX7 AlphaScr: 1

What do the screens show for `COc1ccccc1N1C(=O)CC(N2CCN(c3cccc(C(F)(F)F)c3)CC2)C1=O` (stereo not given)?
CBX7 AlphaScr: 0.97

Results for Cc1[nH]c2ccc(-c3nnc(SCC(N)=O)n3-c3ccc(Br)cc3)cc2c1C ?
CBX7 AlphaScr: 0.93

Results for Cc1cccc(NC(=O)C(=O)NCCCn2ccnc2)c1 ?
CBX7 AlphaScr: 0.42*

How did Cc1ccc(-c2ccc(OCC(=O)NCCc3nc4ccccc4[nH]3)cc2)cc1 do in these assays?
CBX7 AlphaScr: 1.3

Results for COc1ccc(C)cc1NC(=O)Cn1cnc2ccc(S(=O)(=O)N3CCC(C)CC3)cc2c1=O ?
CBX7 AlphaScr: 1

What do the screens show for `CN(c1ccccc1)S(=O)(=O)c1ccc(C(=O)Nc2nc(-c3ccc(Cl)cc3)cs2)cc1`?
CBX7 AlphaScr: 0.89

Results for C=CCn1c(CCNC(=O)c2ccccc2)nc2ccccc21 ?
CBX7 AlphaScr: 0.94
